# Assay results from PubChem BioAssay (Tox21).
# Active and inactive are the calls of the source. Calls come from the whole dose curve; as a rule, active = well fitted cell-killing curve with a large enough effect in the repeat runs; inconclusive = weak or mixed curves, or effect the other way; inactive = flat fitted curve, though single readings scatter.
# Assay: qHTS assay to identify small molecule HDAC inhibitors - cell viability counter screen (AID 1259365); note: nearly all actives have a fitted effect of over 50% in size
# Conditions: HCT-116 viability, CellTiter-Glo ATP luminescence, 2 h; series mostly up to 92.4 µM; activity change, negative = cytotoxicity: at the top concentration
# Text: U.S. Tox21 Program National Center for Advancing Translational Sciences [NCATS] NIH Chemical Genomics Center [NCGC] U.S. Environmental Protection Agency [EPA] National Institutes of Environmental Health Sciences [NIEHS] National Toxicology Program [NTP] U.S. Food and Drug Administration [FDA] Tox21 Assay Overview: Histone deacetylases (HDACs) are a group of epigenetic enzymes that regulate gene expression by histone deacetylation. HDACs are capable of introducing epigenetic modifications and such aberrations contribute to the onset and progression of several human diseases, thus making HDACs a popular therapeutic target. For identifying endogenous class I/II HDAC inhibitors a homogenous, luminogenic HDAC I/II cell based assay was used to measure the relative activity of class I and II HDACs from cells. Wild type HCT-116 cells were used to screen Tox21 compound libraries for identifying class I/II HDAC inhibitors.
# Tox21 Assay Protocol Summary: HCT-116 cells were dispensed at 1,500 per well in 5uL of culture medium into white solid bottom 1536-well plates (Greiner Bio-One, Monroe, NC) using a Multidrop Combi (Thermo Scientific, Waltham, MA) dispenser. The assay plates were incubated at 37 C and 5% CO2 for an overnight, and then 23nL of compounds dissolved in DMSO and positive control were transferred using a Pintool station (Wako, San Diego, CA). The assay plates were incubated at 37C and 5% CO2 for 2hr. After compound treatment, 4uL of CellTiter-Glo reagent (Promega Corporation, Madison, WI) was added to each well of the assay plates using Flying Reagent Dispenser (FRD, Aurora Discovery, San Diego, CA) and incubated the assay plates at room temperature for 30min. The luminescence signal was quantified using a ViewLux plate reader (Perkin Elmer, Shelton, CT).
# % is set by controls: 0 for no effect and ±100 for the full control effect; potency is the fitted concentration of half-maximal effect.
SMILES,"activity change, negative = cytotoxicity",Potency
COc1ccc2c3c1O[C@H]1[C@H](O)CC[C@H]4[C@@H](C2)N(C)CC[C@@]341,0.304% (inactive),
COC(=O)C(C)N(C(=O)c1ccco1)c1c(C)cccc1C (stereo not given),-5.06% (inactive),
CCCC[N+]1(C)CCCC1 (tested in a mixture with another compound),14.1% (inactive),
COC(=O)c1ccccc1S(=O)(=O)NC(=O)Nc1nc(C)nc(OC)n1,-5.05% (inactive),
Nc1ccc(Cl)cc1C(=O)c1ccccc1F,-4.17% [at 42.5 µM] (inactive),
Oc1ccc2[nH]cc(CCCCN3CC=C(c4ccccc4)CC3)c2c1,-1.39% [at 42.5 µM] (inactive),
CCN(CC)CCN1C(=O)CN=C(c2ccccc2F)c2cc(Cl)ccc21,-0.604% [at 42.5 µM] (inactive),
c1cc[n+]2c(c1)-c1cccc[n+]1CC2,-0.0492% [at 42.5 µM] (inactive),
COP(=O)(OC)O/C(=C\Cl)c1cc(Cl)c(Cl)cc1Cl,2.41% (inactive),
C1=CCC=C1,1.24% (inactive),
Cc1ccn2nc(S(=O)(=O)Nc3c(F)cccc3F)nc2n1,3.61% (inactive),
ClCBr,0.358% (inactive),
CO/N=C(\C(=O)OC)c1ccccc1CO/N=C(\C)c1cccc(C(F)(F)F)c1,-2.14% (inactive),
O=C(O)CCCCCCNC1c2ccccc2CCc2ccccc21,0.574% [at 42.5 µM] (inactive),
C[C@H]1[C@H](c2ccc(Cl)cc2)SC(=O)N1C(=O)NC1CCCCC1,-8.36% (inactive),
O=[N+]([O-])c1cccc2cccc([N+](=O)[O-])c12,7.64% (inactive),
CCc1cccc(C)c1N(C(=O)CCl)[C@@H](C)COC,-13.9% (inactive),
Clc1ccc(C(Cl)(Cl)Cl)cc1Cl,-0.534% (inactive),
CSSC,-0.256% (inactive),
C=C(C)C(=O)[O][Sn]([CH2]CCC)([CH2]CCC)[CH2]CCC,,12.2 µM (active)

SMILES,"activity change, negative = cytotoxicity",Potency
C=CCOC(=O)c1ccccc1N,1.46% (inactive),
O=[N+]([O-])c1ccc(CCl)cc1,-2.07% (inactive),
Cc1c([N+](=O)[O-])c(C)c([N+](=O)[O-])c(C(C)(C)C)c1[N+](=O)[O-],-7.51% (inactive),
CN1[C@@H]2CC[C@H]1CC(O)C2 (stereo not given in full),5.64% (inactive),
CNN,-1.25% (inactive),
Nc1cc(Cl)ccc1Cl,1.36% (inactive),
C[C@@H]1CC2=CC(=O)CC[C@@H]2[C@H]2CC[C@@]3(C)[C@@H](CC[C@]3(C)O)[C@@H]21,-0.707% [at 42.5 µM] (inactive),
COP(=O)(OC)Oc1ccc([N+](=O)[O-])cc1,2.08% (inactive),
COC(=O)N(OC)c1ccccc1COc1ccn(-c2ccc(Cl)cc2)n1,-0.339% (inactive),
C[N+]1(C)[C@@H]2CC[C@H]1CC(OC(=O)C(CO)c1ccccc1)C2 (stereo not given in full),1.96% [at 42.5 µM] (inactive),
O=C(N[C@@H]1N=C(c2ccccc2F)c2cccc3c2N(CC3)C1=O)c1cc2ccccc2[nH]1,4.15% [at 42.5 µM] (inactive),
COP(=S)(OC)Oc1ccc([N+](=O)[O-])c(C)c1,-8.97% (inactive),
CNC(=O)CSP(=O)(OC)OC,3.15% (inactive),
ClC1(Cl)C2(Cl)C3(Cl)C4(Cl)C(Cl)(Cl)C5(Cl)C3(Cl)C1(Cl)C5(Cl)C24Cl (stereo not given),1% (inactive),
O=c1[nH]c2cc(Cl)ccc2n1C1CCNCC1,2.32% [at 42.5 µM] (inactive),
CCOP(=S)(OCC)Oc1cc(C)nc(N(CC)CC)n1,-11.4% (inactive),
COc1cnc(OC)n2nc(NS(=O)(=O)c3c(OCC(F)F)cccc3C(F)(F)F)nc12,1.81% (inactive),
CN1CCc2cc(Cl)c(O)cc2[C@H]2c3ccccc3CC[C@@H]21,-4.36% [at 42.5 µM] (inactive),
N#Cc1c2ccccc2cc2ccccc12,-5.57% (inactive),
Oc1cc(Cl)c(Cl)c(Cl)c1Cl,4.29% (inactive),
